Calls of active or inactive are those of the source. Calls follow the shape of the dose curve; as a rule, active = well fitted activation curve with a large enough effect in the repeat runs; inconclusive = weak or mixed curves; inactive = flat fitted curve, though single readings scatter.

Outcome data for 40 molecules are collected here from PubChem BioAssay (Tox21).

The nature of this test: Caspase-3/7 induction in CHO-K1 cells by small molecules, qHTS assay (AID 1346980). Also: nearly all actives have a fitted effect of over 15% in size. To be noted: CHO-K1 caspase-3/7 induction, Caspase-Glo luminescence, 17 h; series mostly up to 92.4 µM. An excerpt: National Center for Advancing Translational Sciences [NCATS]
NIH Chemical Genomics Center [NCGC]
U.S. Environmental Protection Agency [EPA]
National Institutes of Environmental Health Sciences [NIEHS]
National Toxicology Program [NTP]
Apoptosis is a process of programmed cell death and plays a central role in the development of multicellular organisms. It is a highly regulated process and induces cell death by activating caspases, which are the members of cysteine aspartic acid-specific protease (caspase) family. Caspases involved in apoptosis are classified by their mechanism of action as initiator caspases (caspase-2, -8, -9 and -10) and executioner caspases (caspase-3, -6, and -7). Inhibition of apoptosis results in number of cancers, autoimmune diseases, inflammatory diseases and viral infection. To identify small molecule compounds that induce apoptosis, a homogeneous, luminescent Caspase-Glo 3/7 assay was used. Wild type CHO-K1 cells were used to screen Tox21 libraries for identifying caspase-3/7 activity inducers.
CHO-K1 cells were dispensed at 1,500 per well in 5uL of culture medium into white solid bottom 1536-well plates (Corning Life Sciences, Corning, NY) using a Multidrop Combi (Thermo Scientific, Waltham, MA) dispenser. The assay plates were incubated at 37 C and 5% CO2 for 5hr, and then 23nL of compounds dissolved in DMSO and positive control were transferred using a Pintool station (Wako, San Diego, CA). The assay plates were incubated at 37C and 5% CO2 for 17hr. For caspase-3/7 activity read, 4uL of Caspase-Glo 3/7 reagent (Promega Corporation, Madison, WI) was added to each well of the assay plates using Flying Reagent Dispenser (FRD, Aurora Discovery, San Diego, CA) and incubated the assay plates at room temperature for 30min. The luminescence signal was quantified using a ViewLux plate reader (Perkin Elmer, Shelton, CT).
Background: qHTS replaces the single test concentration by a dilution series.
Consider `c1ccc2[nH]c(-c3cscn3)nc2c1`, for which the call was inactive.
With `O=[N+]([O-])c1ccc(O)cc1` the entry was “inactive”; with `COc1cc(C=O)ccc1O`, “inactive”.
For the molecule `CCn1cc(C(=O)O)c(=O)c2ccc(C)nc21`, the result was inactive.
With `CN(C)Cc1cc(CN(C)C)c(O)c(CN(C)C)c1` the entry was “inactive”.
In the case of `COc1ccccc1NC(=O)CC(C)=O`, the molecule was called inactive.
Then `NC(=O)OCC(COC(N)=O)c1ccccc1`, with “inactive”; and `CC(C)Cc1ccc(C(C)C(=O)O)cc1` (stereo not given), with “inactive”; and `C#C[C@]1(O)CC[C@H]2[C@@H]3CCc4cc(O)ccc4[C@H]3CC[C@@]21C`, with “inactive”.
With `NC(=O)N/N=C/c1ccc([N+](=O)[O-])o1`, the outcome was inactive.
With `CN(C)C=O` the entry was “inactive”.
Then `COC1=CC(=O)C[C@@H](C)[C@]12Oc1c(Cl)c(OC)cc(OC)c1C2=O`, with “inactive”; and `CC1=C(/C=C/C(C)=C/C=C/C(C)=C/C(=O)O)C(C)(C)CCC1`, with “inactive”.
With `CCCCCCCCCCCCCC(=O)OC(C)C` the entry was “inactive”; with `NCCNc1cccc2ccccc12`, “inactive”; with `CC1=NN(c2ccccc2)C(=O)C1`, “inactive”.
On to `Cn1cnc2c1c(=O)[nH]c(=O)n2C`, for which the molecule was called inactive.
Then `Cc1cccc(C)c1O`, with “inactive”.
With `OCCCc1ccccc1` the entry was “inactive”; with `C=CCOC(=O)CC(C)C`, “inactive”; with `C[C@]12CC[C@@H]3c4ccc(O)cc4CC[C@H]3[C@@H]1CCC2=O`, “inactive”.
With `Cc1c(N(C)CS(=O)(=O)O)c(=O)n(-c2ccccc2)n1C` the entry was “inactive”; with `CCCCNC(=O)NS(=O)(=O)c1ccc(N)cc1`, “inactive”; with `CC(=O)Oc1ccccc1C(=O)O`, “inactive”.
Regarding `CCCCOC(=O)CCCCCCCCC(=O)OCCCC`, the molecule was called inactive.
With `COCC(C)N` (stereo not given) the entry was “inactive”.
Regarding `CCc1cc(C(N)=S)ccn1`, the molecule was classed as inactive.
With `Nc1ccc(N=Nc2ccccc2)c(N)n1`, the result was inactive.
With `CC(C)CC(C)CC(O)CC(C)C` (stereo not given), the outcome was inactive.
With `CC(C)(C)CC(C)(C)c1ccc(O)c(-n2nc3ccccc3n2)c1` the entry was “inactive”.
As for `Cc1cnc(NC(=O)C2=C(O)c3ccccc3S(=O)(=O)N2C)s1`, the call was inactive.
With `O=C1OC(c2ccc(O)cc2)(c2ccc(O)cc2)c2ccccc21` the entry was “inactive”.
With `CCCCCCCC(=O)OCC(O)CO` (stereo not given) the entry was “inactive”; with `C1CNCCN1`, “inactive”.
Consider `C=C(C)C(N)=O`, for which the outcome was inactive.
Then `CCN1CCCC1=O`, with “inactive”; and `CC(=O)c1ccc(S(=O)(=O)NC(=O)NC2CCCCC2)cc1`, with “inactive”; and `Oc1cccc(O)c1`, with “inactive”.
Then `CCCCOCCOCCSC#N`, with “inactive”.
Then `CC1(C)O[C@@H]2[C@@H](CO[C@@]3(COS(N)(=O)=O)OC(C)(C)O[C@@H]23)O1`, with “inactive”.
